The source of these data is PubChem BioAssay.

Values without a mark were called inactive. Active and inactive are the calls of the source. Cut-off read from the data, not from the text of the source: active = fold change permeability below about 0.7 or above about 1.3; inactive = in between.

The experiment in a line: compounds altering in vitro BBB leakiness – cell-based, FITC-avidin fluorescence, HTS, primary screen (AID 1963498). Note: test concentration not given here. Conditions: brain endothelial barrier, actives lie on both sides.
As for `C[C@H](N[C@@H](CCc1ccccc1)C(=O)O)C(=O)N1CCC[C@H]1C(=O)O`, the fold change permeability is 0.6 (active). For `CC12CC3CC(C)(C1)CC(N)(C3)C2`, the fold change permeability is 0.8. As for `NCCc1cnc[nH]1`, the fold change permeability was 1.3 (active).

On to `CCCn1c(=O)c2c(ncn2C)n(CCC)c1=O`, for which the fold change permeability is 1. Consider `Cc1nc(C(=O)N2CCC[C@H]2Cc2nnc(-c3ccccc3)o2)c(-c2ccccc2F)s1`, for which the fold change permeability is 1. As for `CCN1CCc2nc(N)oc2CC1`, the figure is 1.1; as for `Cc1nnc(SCC2=C(C(=O)O)N3C(=O)[C@@H](NC(=O)Cn4cnnn4)[C@H]3SC2)s1`, 0.9. With `O=C1N(c2ccccc2)c2ccccc2C1(Cc1ccncc1)Cc1ccncc1` the figure was 0.9; with `Nn1nnc2ccccc21`, 0.9; with `CCc1ccc(/C=C2/SC(=S)NC2=O)cc1`, 1.4 (active).

As to `Cc1cc(C)cc(NC(=O)CN(c2cc([N+](=O)[O-])ccc2C)S(C)(=O)=O)c1`, the fold change permeability is 1.5 (active).

Turning to `O=Nc1c(-c2c(O)[nH]c3cc(Br)ccc23)[nH]c2ccccc12`, the fold change permeability is 1.2. Regarding `O=[N+]([O-])c1cccc2cn[nH]c12`, the fold change permeability is 1.

As for `CCCCCN=C(N)N/N=C/c1c[nH]c2ccc(OC)cc12`, the fold change permeability was 0.9. With `O=C1Nc2ccc(Cl)cc2[C@@](C#CC2CC2)(C(F)(F)F)O1`, the fold change permeability was 1.2. Consider `COc1cc(/C=C/C(=O)N2CCN(CC(=O)N3CCCC3)CC2)cc(OC)c1OC`, for which the fold change permeability is 1. Regarding `O=C(O)c1cc(=O)c2c(Cl)cc(Cl)cc2[nH]1`, the fold change permeability was 1.1. As for `O=C(NCc1ccc(F)cc1)C1CCN(S(=O)(=O)c2cc(Cl)cc(Cl)c2)CC1`, the fold change permeability was 1.5 (active). As for `CNC(=O)c1cc2c(cn1)[nH]c1ccccc12`, the figure is 0.8.

On to `COC(=O)C1=C(C)NC(C)=C(C(=O)OC)C1c1cccc(NC(=O)NCCCN2CCC(c3cccc(OC)c3)CC2)c1`, for which the fold change permeability is 1.2. As for `N[C@@H](Cc1ccc(O)c(I)c1)C(=O)O`, the fold change permeability is 1.9 (active). For the compound `C[C@@H](O[C@H]1OCCN(Cc2n[nH]c(=O)[nH]2)[C@H]1c1ccc(F)cc1)c1cc(C(F)(F)F)cc(C(F)(F)F)c1`, the fold change permeability was 1.4 (active). As to `O=C(OC1C[C@@H]2CC3C[C@H](C1)N2CC3=O)c1c[nH]c2ccccc12` (some centres undefined), the fold change permeability is 0.8. Consider `CCCC(=O)NCCc1csc(-c2ccc(Cl)cc2)n1`, for which the fold change permeability is 1.5 (active).

For the compound `O=C1CN2Cc3c(ccc(Cl)c3Cl)N=C2N1`, the fold change permeability is 1.1.

For the compound `CCOC(=O)C12CC1/C(=N\O)c1ccccc1O2` (centres undefined), the fold change permeability was 1.2. For `N[C@@H](CS(=O)O)C(=O)O`, the fold change permeability is 1. Take `CC(C)[C@H]1C(=O)N[C@@H](CCCN=C(N)N)C(=O)NCC(=O)N[C@@H](CC(=O)O)C(=O)N[C@H](Cc2ccccc2)C(=O)N1C`: the fold change permeability was 1.2. As for `Cc1nc2ccccn2c(=O)c1CCN1CCC(C(=O)c2ccc(F)cc2)CC1`, the fold change permeability is 1.1. With `O=C(Nc1cccc(C(=O)Nc2ccc(S(=O)(=O)O)c3cc(S(=O)(=O)O)cc(S(=O)(=O)O)c23)c1)Nc1cccc(C(=O)Nc2ccc(S(=O)(=O)O)c3cc(S(=O)(=O)O)cc(S(=O)(=O)O)c23)c1` the figure was 0.9; with `c1ccc(Cn2c(NCc3ccco3)nc3ccccc32)cc1`, 1.6 (active). On to `COc1cc(C(C)=O)ccc1OCCCN1CCC(c2noc3cc(F)ccc23)CC1`, for which the fold change permeability was 1.3 (active). As for `CN(C)CC/C=C1\c2ccccc2COc2ccccc21`, the fold change permeability is 1.4 (active). Consider `CS(=O)(=O)c1ccc(C2=C(c3ccccc3)C(=O)OC2)cc1`, for which the fold change permeability is 0.8.

Turning to `C#CCN(C)Cc1ccccc1`, the fold change permeability is 0.6 (active). With `CN(C)[C@@H]1C(=O)C(C(N)=O)=C(O)[C@@]2(O)C(=O)C3=C(O)c4c(O)ccc(Cl)c4[C@@H](O)[C@H]3C[C@@H]12` the figure was 1. With `CC1=C(/C=C/C(C)=C/C=C/C(C)=C/C(=O)O)C(C)(C)CCC1` the figure was 1.3 (active). For the compound `CC(C)(Sc1ccc(CCN(CCCCC2CCCCC2)C(=O)NC2CCCCC2)cc1)C(=O)O`, the fold change permeability is 1.

Consider `O=C(O)c1ccc(-c2ccc(/C=C3\SC(=S)N(Cc4ccccc4)C3=O)o2)cc1`, for which the fold change permeability is 2 (active).
